Experimental data from PubChem BioAssay (NCI).
Compounds without any hit were thinned out: in the full panel of roughly 83,000, 20% have a hit.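 The endpoint reported here, percent growth, reads 100 for growth as untreated, 0 for no net growth and -100 for all cells dead.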 Unmarked numbers belong to inactive results. Active and inactive are the calls of the source. Rule for the calls: active = growth percent below 10; inactive = the rest.

Legend:
Assay in all cases: NCI-60 one-dose screen, 48 h (100 = growth as untreated, 0 = no growth, -100 = all killed)
Settings in all cases: 10 µM unless noted
NCI-H226 lung = tested on: NCI-H226 lung
NCI-H322M lung = tested on: NCI-H322M lung
HOP-62 NSCLC = tested on: HOP-62 NSCLC
NCI-H460 lung = tested on: NCI-H460 lung
NCI-H522 lung = tested on: NCI-H522 lung
A549/ATCC NSCLC = tested on: A549/ATCC NSCLC
786-0 renal = tested on: 786-0 renal
COLO 205 colon = tested on: COLO 205 colon
DU-145 prostate = tested on: DU-145 prostate
K-562 leukemia = tested on: K-562 leukemia
MALME-3M melanoma = tested on: MALME-3M melanoma
MDA-MB-231 breast = tested on: MDA-MB-231 breast
RXF 393 renal = tested on: RXF 393 renal
SF-268 CNS = tested on: SF-268 CNS
SF-539 CNS = tested on: SF-539 CNS
UACC-257 melanoma = tested on: UACC-257 melanoma
M14 melanoma = tested on: M14 melanoma
HCT-15 colon = tested on: HCT-15 colon
SF-295 CNS = tested on: SF-295 CNS

Structure (SMILES)	growth (NCI-H226 lung) [%]	growth (NCI-H322M lung) [%]	growth (HOP-62 NSCLC)	growth (NCI-H460 lung)	growth (NCI-H522 lung)	growth (A549/ATCC NSCLC) [%]	growth (786-0 renal) [%]	growth (COLO 205 colon)	growth (DU-145 prostate) [%]	growth (K-562 leukemia)	growth (MALME-3M melanoma) [%]	growth (MDA-MB-231 breast)	growth (RXF 393 renal)	growth (SF-268 CNS) [%]	growth (SF-539 CNS)	growth (UACC-257 melanoma) [%]	growth (M14 melanoma) [%]	growth (HCT-15 colon)	growth (SF-295 CNS)
CC(C)(C)c1cc(O)c(O)c(C(C)(C)C)c1	75.6	63.5	64.7%	14.7%	0.232% (active)	20.9	52.2	64.9%	68.7	3.38% (active)	67	61.1%	65%	53.2	40.6%	80.5	51.9	26.7%	
COc1ccc(C(=O)/C=C/c2c(Cl)nc3c(c(C)nn3-c3ccccc3)c2-c2ccc(Br)cc2)cc1	97.3	109	104%	106%	98.6%	104	91.5	111%	112		102	105%	101%	103		108	100	102%	103%
COc1ccc(/C=C(\C#N)c2ccccc2)cc1	89.6	97.5	99.6%	98.9%	90.1%	81.8	102	103%	103	28.8%		78.4%		95.2	87.3%	85.9	88.7	59.5%	94.7%
CCN(CC)CCOc1ccccc1-n1c(C)ccc1-c1ccccc1	92	80.1	106%		101%	88.2		70.3%	103	-48.1% (active)	89	102%	84.6%	78.5	92.7%	100		90.5%	93%
CCC(C)(C)C(=O)O[C@H]1C[C@@H](C)C=C2C=C[C@H](C)[C@H](CC[C@@H]3C[C@@H](O)CC(=O)O3)[C@H]21	64	51	80.7%	24.3%	8.21% (active)	67.5	51.5	68.3%	95.3	63.3%	94.1		36.1%	33.2	90.7%	86.7	59.3	54.7%	11.7%
O=C(Nc1nc(-c2ccc(Cl)cc2)cs1)c1cc(O)c(O)c(O)c1	74.9	60.8	38.6%	10.2%	-34.9% (active)	25.2	11.5	77.6%	35.8	7.99% (active)		36%		26.7	5.36% (active)	42.7	23.2	18.8%	31.2%
CSc1nc2c(c(=O)n1C)C(c1ccccc1)C1=C(N2)/C(=C/c2ccccc2)CCC1 (configuration not stated)	74.1	86	94.3%	54.3%	24.5%	86.2	54.6		72.2		70.4	53.5%	36.9%	62.6	63.4%	52.2	65.9	58.9%	7.45% (active)
Cc1nc2c(O)cccc2cc1CO	114	165	106%	103%	107%	109	96.3	142%	113	82.8%	178	110%	136%	99.8	93.5%	116	110	109%	106%
CCCCCCCC/C=C/CCCCCCCC1=NC(C)(C)CN1CCO	83.3	50.8	6.19% (active)	-39.5% (active)	-45.2% (active)	24.7	32.3	-63.9% (active)	64.5	-51.6% (active)	64.9	9.49% (active)	-23.4% (active)	46	-5.97% (active)	20.1		-34.9% (active)	30.2%
